These molecules were tested against PEG-3 (UniProt Q6IN02) (assay: Peg3 promoter luciferase inhibitors, potency, dose response, cell-based, HeLa, CREF/GAPDH counter-screen panel (AID 624167)). Settings: CREF/GAPDH counter-screens; HeLa PEG-Prom luciferase reporter, overnight, run 1, dose range 1, at 100 µM (top of the series) unless noted.
Sequence of PEG-3 (Q6IN02 whole entry, looked up): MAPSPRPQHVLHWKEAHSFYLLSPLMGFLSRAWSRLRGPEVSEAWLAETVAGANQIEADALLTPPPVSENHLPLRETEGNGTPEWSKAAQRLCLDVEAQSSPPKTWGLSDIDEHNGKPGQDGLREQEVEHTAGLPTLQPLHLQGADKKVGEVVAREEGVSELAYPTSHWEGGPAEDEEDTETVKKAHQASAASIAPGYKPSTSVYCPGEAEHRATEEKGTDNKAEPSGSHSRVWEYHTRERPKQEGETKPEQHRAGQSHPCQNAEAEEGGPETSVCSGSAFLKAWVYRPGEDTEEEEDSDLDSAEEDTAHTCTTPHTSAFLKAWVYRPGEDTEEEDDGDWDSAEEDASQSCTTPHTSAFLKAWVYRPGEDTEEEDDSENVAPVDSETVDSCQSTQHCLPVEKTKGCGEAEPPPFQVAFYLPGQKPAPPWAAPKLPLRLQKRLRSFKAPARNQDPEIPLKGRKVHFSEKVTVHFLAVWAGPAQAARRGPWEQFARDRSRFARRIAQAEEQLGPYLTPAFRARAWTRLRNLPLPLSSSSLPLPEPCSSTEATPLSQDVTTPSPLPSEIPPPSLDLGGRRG

Compound	inhibition [%]
O=C(N/N=C/c1cccs1)c1n[nH]c2c1CCCC2	99.5
Cc1ccccc1OCC(O)CNC1CCC(NCC(O)COc2ccccc2C)CC1 (stereo not given)	94.1
c1cc2c(cc1C1=NNC(=NC3CC3)SC1)OCCO2	98.9
CCOC(=O)c1cnc(Nc2nc3ccccc3o2)nc1C	85.5
Cc1ccc2nc(NC(=O)c3ccccn3)sc2c1	99.4
CCOc1ccc(-c2ccc(SC)nn2)cc1	95
Cc1cccc(/C=N/Nc2ccc3ccccc3n2)c1	101
CN1CCN(c2ccc(-c3ccc4ccccc4n3)cc2)CC1	99.5
Cc1cc(C(=O)CN2C(=O)c3ccccc3S2(=O)=O)c(C)n1CC1CCCO1 (stereo not given)	102
O=C1c2cccc3cc([N+](=O)[O-])cc(c23)C(=O)N1CCN1CCCC1	102
Cc1cc(C(=O)COC(=O)c2ccccc2O)c(C)n1Cc1cccs1	88.8
O=c1c(Cl)c(N2CCCCC2)cnn1-c1nc2ccccc2[nH]1	96.7
C(=NN1CCCCCC1)c1ccc2ccccc2n1	102
CC(=O)c1cccc(-c2ccnc3c2CC(C(=O)Nc2cccc(NS(C)(=O)=O)c2)O3)c1 (stereo not given)	58
COc1ccc(/C=C/c2nc3ccccc3n2C)cc1	99.2
C(=NNc1ccc2ccccc2n1)c1ccccn1	99
O=C(NCCc1ccccc1F)c1ccc2c(c1)OCCO2	98.5
C=CCn1c(C)cc(C(=O)CN2C(=O)c3ccccc3S2(=O)=O)c1C	94.5
CN(C)CCCN(C(=O)c1ccc(S(=O)(=O)N2CCc3ccccc3C2)cc1)c1nc2ccc(F)cc2s1	102
O=C(Cn1ncc(Cl)c(Cl)c1=O)N1CCc2ccccc21	99.5

Compound	inhibition [%]
C(=N\Nc1nc2ccccc2[nH]1)/c1ccccn1	93.6
O=C(CCl)Nc1ccccc1Sc1ccc(Cl)cc1	102
CCc1ccc(C(=O)Nc2nc3ccccc3[nH]2)cc1	95.9
COCCn1c(C)cc(C(=O)COC(=O)c2cccc(O)c2)c1C	89.5
C/C(=N\NC(=O)c1n[nH]c2c1CCC2)c1cccs1	98.6
CC(=O)n1cc(N(C(=O)CCl)c2ccc(C)cc2)c2ccccc21	102
C=C1CC2(OC1=O)c1ccccc1CCc1ccccc12	102
NC(C(=O)O)C1ON=C(Cl)C1O (stereo not given)	41.4
COc1ccc(N(C(=O)CCl)C(C(=O)NC2CCCCC2)c2cccnc2)cc1 (stereo not given)	99.1
CC1=CC2C(C(O)CC3(C)C2CC(C)C32OCOC23COCO3)C2(C)C/C(=C\O)C(=O)C=C12 (stereo not given)	102
COc1ccc(OCc2cccc(C(=O)O)c2)cc1	98.7
O=C(Nc1ccccn1)c1cc2ccccc2o1	82.3
O=C(CN1C(=O)c2ccccc2S1(=O)=O)c1ccc2c(c1)OCCCO2	98.1
Cc1ccc(C(=O)Nc2ncc([N+](=O)[O-])s2)cc1	91.3
CCOc1ccc(NC(=O)c2ccccn2)cc1	88.8
COc1cccc(NC(=O)c2nc(S(C)(=O)=O)ncc2Cl)c1	99.3
CC(C)(C)C(=O)Nc1ccc(NC(=O)c2ccco2)nc1	102
C/C(=N/NC(=O)c1cc(C2CC2)[nH]n1)c1cccs1	92.3
Cc1ccccc1-c1nc(-c2ccccn2)no1	96.7
OCC1OC(n2ccc3c(NO)ncnc32)C(O)C1O (stereo not given)	99.4

— PubChem BioAssay
